Out of some 68,000 compounds screened, about 2,700 (4%) showed an effect of 50% or more. This is one part of a sample in which strong results are shown more often than they occur.
Test system: Plasmodium berghei
Assay: Screen against P. berghei liver stage (PbLuc), transformed with Luciferase, at 2uM
Type: functional, HepG2
Settings: tested at 2 uM

Going from `CC(C)C(=O)NCCCn1ncc2c(Cl)cccc21` to `O=C(CCn1ncc2c(Cl)cccc21)NCC1CC1`, the INHIBITION rises from -7.01% to 20.8%.

Going from `CSCC(=O)N(C)Cc1ccc(N(C)C)cc1` to `Cc1nc2cc(O)nn2c(C)c1CCC(=O)N(C)Cc1ccccc1`, the INHIBITION rises from -20.68% to 37.41%.

First: Cc1ccc2cc(CN(C)Cc3ccncn3)c(=O)[nH]c2c1
Second: CCOc1cccc(CCNC(=O)Cc2cccc(O)c2)n1
The INHIBITION of the first is lower: -20.98% for the first, 26.74% for the second.

Going from `CN(C(=O)CCC(F)(F)F)c1cccc2ncccc12` to `CN(Cc1cccc2ncccc12)C(=O)CCC(F)(F)F`, the INHIBITION falls from 59.67% to -22.2%.

Going from `CCCC(=O)N(C)c1cccc2ncccc12` to `CCOc1cccc(CCNC(=O)Cc2ccn[nH]2)n1`, the INHIBITION falls from 28.14% to 14.82%.

Compared with `CCN(CC)S(=O)(=O)N(C)Cc1ccc2c(c1)OCCO2`, `Cc1ccc(S(=O)(=O)NC(=O)CCc2ccccc2)cc1N(C)C` is lower in INHIBITION: 8.06% for the first, 0.01% for the second.

First: CCN(CC(=O)NCCc1nc(C)no1)Cc1ccc(Cl)cc1
Second: CCOc1cccc(CCNC(=O)Cc2ccccc2O)n1
The INHIBITION of the first is lower: -45.29% for the first, 76.82% for the second.

First: Cc1nc2cc(O)nn2c(C)c1CCC(=O)N(C)CCC(C)C
Second: CCN(CC)C(=O)CCc1c(C)nc2cc(O)nn2c1C
The INHIBITION of the first is higher: 65.38% for the first, 18.97% for the second.

Going from `CC(C)(C)c1cc(CNC(=O)c2cc(COc3ccccc3)[nH]n2)[nH]n1` to `CN(CCCOc1ccccc1)C(=O)c1csc(-c2nnc[nH]2)n1`, the INHIBITION rises from -103.13% to 35.94%.

Going from `Cc1nn(C)c(C)c1NC(=O)CN1CCCC1c1noc(C(C)C)n1` (centres undefined) to `Cc1nc(C)n(C2CCCN(C(=O)c3ncoc3C(C)C)C2)n1` (centres undefined), the INHIBITION falls from 12.66% to -12.27%.

Going from `CC1=C(CCN2C[C@H](O)[C@@H](N3CCOCC3)C2)C(C)(C)CCC1` to `CN(C)C(=O)C1CCC2(CCN(Cc3cnn(C)c3)CC2)C1` (centres undefined), the INHIBITION rises from -57.94% to 9.65%.

First: CCOC(=O)N1CCN(c2nc(CCN)nc3sc(C)c(C)c23)CC1
Second: Cc1sc2nc(CCN)nc(N3CCN(S(C)(=O)=O)CC3)c2c1C
The INHIBITION of the first is lower: 17.89% for the first, 20.77% for the second.

First: Cc1sc2nc(CCN)nc(N3CCS(=O)(=O)CC3)c2c1C
Second: Cc1nc(C)c(CC(=O)N2CCC(c3ccn4nccc4n3)CC2)s1
The INHIBITION of the first is higher: 60.04% for the first, 3.58% for the second.

Going from `CCn1cc(Cl)c(C(=O)Nc2ccc3c(c2)C(C)(C)C(=O)N3C)n1` to `CSC(C)(C)CNC(=O)NCc1cccc(-n2ccnc2)c1`, the INHIBITION falls from 14.61% to -27.12%.

Compared with `COC(=O)c1cc(C(=O)N2CCCCCC2)n(-c2ccccc2)n1`, `COC(=O)c1cc(C(=O)N2CCC(C)CC2)n(-c2ccccc2)n1` is lower in INHIBITION: 63.95% for the first, 35.23% for the second.

First: COC(=O)c1cc(C(=O)N2CCN(C)CC2)n(-c2ccccc2)n1
Second: Cn1cc(Cl)cc1C(=O)N1CCCN(Cc2ccccc2)CC1
The INHIBITION of the first is higher: 15.4% for the first, -7.88% for the second.

First: CC(C)OCCCNC(=O)CS(=O)(=O)Cc1ccc(C(C)(C)C)cc1
Second: CC(C)C(O)C(C)(C)CNC(=O)NCc1ccc(-n2cncn2)cc1 (centres undefined)
The INHIBITION of the first is lower: 33.22% for the first, 53.19% for the second.

Going from `CC(C)(C)SCC(=O)NC(C)(C(N)=O)c1cccc(Cl)c1` (centres undefined) to `CC(NC(=O)Nc1ccc(-n2cncn2)cc1)C(=O)NC(C)(C)C` (centres undefined), the INHIBITION rises from -20.64% to 12.01%.

First: COCc1csc(NC(=O)NCc2ccsc2)n1
Second: COCc1csc(NC(=O)NCc2ccccn2)n1
The INHIBITION of the first is lower: -21.99% for the first, -4.91% for the second.

First: COCc1csc(NC(=O)NCc2ccc(C)s2)n1
Second: CC[C@@H](CO)NC(=O)c1coc(COc2ccc3sc(C)nc3c2)n1
The INHIBITION of the first is higher: 50.93% for the first, -10.58% for the second.

First: COc1ccc(CCC(=O)NC2CCC(O)CC2)cc1OC (centres undefined)
Second: Cc1noc(C)c1CC(=O)N1CCC(c2ccn3nccc3n2)CC1
The INHIBITION of the first is lower: -59.24% for the first, 52.57% for the second.

Compared with `Cc1[nH]ncc1C(=O)N1CCCC(c2ccn[nH]2)C1` (centres undefined), `CC(C)c1ocnc1C(=O)N1CCCC(c2ccn[nH]2)C1` (centres undefined) is higher in INHIBITION: -1.46% for the first, 70.81% for the second.

Compared with `CCCN(C(=O)c1ocnc1C)C1CCCN(Cc2ccccc2)C1` (centres undefined), `Cc1c[nH]c(C2CCCN(Cc3ccccc3C(=O)O)C2)n1` (centres undefined) is lower in INHIBITION: 4.72% for the first, -2.35% for the second.

Compared with `CC(O)CC(C)(C)CNC(=O)NCc1cccc(-n2cncn2)c1` (centres undefined), `CSC(C)(C)CNC(=O)NCc1cccc(-n2cncn2)c1` is higher in INHIBITION: 1.22% for the first, 54.29% for the second.

Going from `CC(O)(CNC(=O)NCc1cccc(-n2cncn2)c1)c1ccco1` (centres undefined) to `CCCn1cnnc1CNC(=O)C1COc2ccc(OC)cc2C1` (centres undefined), the INHIBITION rises from -33.81% to 21.14%.

Compared with `Cc1noc(C)c1CNC1CCN(c2ccccc2OC(F)F)C1` (centres undefined), `CO[C@H]1CC[C@H]2[C@H]1OCCN2CCOCc1ccccc1` is higher in INHIBITION: -15.77% for the first, -4.99% for the second.

Going from `CO[C@@H]1CN(Cc2scnc2C)[C@@H]2CCCO[C@@H]21` to `Cc1nc(CC(=O)N2CCC(c3ccn4nccc4n3)CC2)cs1`, the INHIBITION falls from 34.23% to 3.03%.

Compared with `CC(C)n1nc(CNc2ncccn2)c2c1CN(C1CCOCC1)CC2`, `Cn1cc(CN2CCO[C@@H]3CN(Cc4ccoc4)C[C@@H]3C2)cn1` is lower in INHIBITION: 38.49% for the first, -0.35% for the second.

First: Cc1noc(NC(=O)c2ccc(Br)cc2)n1
Second: CSCCNC(=O)c1coc(COc2ccc(F)cc2)n1
The INHIBITION of the first is lower: -43.47% for the first, 1.88% for the second.

Compared with `OCCN1CCN(CC(O)c2cc(Cl)ccc2Cl)CC1` (centres undefined), `CCN1CCN(CC(O)c2cc(Cl)ccc2Cl)CC1` (centres undefined) is lower in INHIBITION: -21.76% for the first, -31.79% for the second.

Going from `CCOCCN1CCN(CC(O)c2cc(Cl)ccc2Cl)CC1` (centres undefined) to `Cc1ccc(CN2CCC3(CC2)CCN(Cc2ccoc2)CC3)cc1`, the INHIBITION falls from 50.61% to 14.93%.

Compared with `O=C(Nc1ccccc1)c1ccc2c(c1)C1(CCCCC1)CN2`, `Cc1ccc(CN2CCCC3(CCN(Cc4ccoc4)CC3)C2)cc1` is higher in INHIBITION: -9.98% for the first, 78.88% for the second.

Compared with `COC(=O)CCNC(=O)c1coc(COc2ccc(F)cc2)n1`, `CNS(=O)(=O)CCNC(=O)c1coc(COc2ccc(F)cc2)n1` is lower in INHIBITION: 56.16% for the first, -38.4% for the second.

First: CC[C@H](CO)NC(=O)c1coc(COc2ccccc2F)n1
Second: CC[C@@H](CO)NC(=O)c1coc(COc2ccc(OC)cc2)n1
The INHIBITION of the first is lower: -9.75% for the first, 53.26% for the second.

Compound `Cn1ccnc1CN1CCC2(CC1)CCN(Cc1ccoc1)C2` has an INHIBITION of -78.53%.
